Reference: PubChem BioAssay AID1159580 (chemical genetic matrix, 2015)
The campaign covered roughly 5,500 compounds. About 2,000 (36%) were called active. Not shown: some 18% with an inconclusive outcome. Rule as the data show it: active = normalized growth mostly below about 0.91 (no sharp cut-off); inconclusive = no clear call, values can overlap the other calls; inactive = mostly above about 0.92. The list shows a part of the results.

Assay: chemical genetic growth profiling, strain panel (AID 1159580);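 also: tested at 20 µM; growth read once vehicle control cultures reached saturation at 30 °C; 1 = growth at the plate median or of vehicle wells; lower values mean less growth of the strain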
Details: S. cerevisiae deletion strains, growth OD
[1] = locus YAL013W, strain DEP1, active compounds read low
[2] = locus YGR078C, strain PAC10, active compounds read low
[3] = locus YJR075W, strain HOC1, active compounds read low
[4] = locus YMR307W, strain GAS1, active compounds read low

Measured: normalized growth

CN1C[C@@H](CS(=O)(=O)N(C)C)C[C@@H]2c3cccc4c3c(cn4C)C[C@H]21
inactive: [1] 1 | locus YAL040C, strain CLN3, active compounds read low 1.01 | locus YCL061C, strain MRC1 (second series), active compounds read low 1 | locus YDR363W, strain ESC2, active compounds read low 1.01 | locus YER002W, strain NOP16, active compounds read low 1.01 | [2] 1.01 | [3] 1 | [4] 1.03 | locus YNL175C, strain NOP13, active compounds read low 1.01 | locus YNL197C, strain WHI3, active compounds read low 1.02 | locus YNL224C, strain SQS1, active compounds read low 1.01 | locus YOR083W, strain WHI5 (second series), active compounds read low 1.03

Cc1c(C)c(C)c(CO)c(C)c1C
inactive: [1] 0.988 | locus YBR229C, strain ROT2, active compounds read low 1.01 | locus YDL101C, strain DUN1, active compounds read low 1.01 | locus YDR150W, strain NUM1, active compounds read low 0.981 | locus YEL061C, strain CIN8, active compounds read low 0.996 | [2] 0.998 | locus YHR030C, strain SLT2, active compounds read low 1.06 | locus YHR087W, strain rtc3, active compounds read low 1.01 | locus YJL187C, strain SWE1, active compounds read low 1 | locus YJR043C, strain POL32, active compounds read low 1 | [3] 1.04 | locus YLR039C, strain RIC1, active compounds read low 0.98 | locus YLR058C, strain SHM2 (second series), active compounds read low 1.02 | locus YLR085C, strain ARP6, active compounds read low 1.06 | locus YLR262C, strain YPT6, active compounds read low 0.955 | locus YML094W, strain GIM5, active compounds read low 0.996 | locus YMR219W, strain ESC1, active compounds read low 1.01 | locus YMR263W, strain SAP30, active compounds read low 0.993 | [4] 1.03 | locus YNL153C, strain GIM3, active compounds read low 0.97 | locus YNL298W, strain CLA4 (second series), active compounds read low 1.04 | locus YNL322C, strain KRE1, active compounds read low 1.01 | locus YNR030W, strain Alg12, active compounds read low 1 | locus YPL055C, strain LGE1, active compounds read low 0.997 | locus YPL241C, strain CIN2, active compounds read low 0.989 | locus YPR135W, strain CTF4, active compounds read low 1
